According to ChEMBL document CHEMBL3433997, “St. Jude Leishmania screening dataset” (2016):

What was measured:
Assay type in all cases: functional
[1] = target: Solute carrier family 2, facilitated glucose transporter member 1 (Homo sapiens) (UniProt P11166); experiment: ST_JUDE_LEISH: Cytotoxicity at 2uM final concentration against transgenic Leishmania Mexicana promastigotes LmGLUT1 that are glucose transport deficient and complemented with the human glucose transporter GLUT1. Activity is measured by DNA content using SYBR green in vitro
Chain of Solute carrier family 2, facilitated glucose transporter member 1 (Homo sapiens) (P11166 whole entry): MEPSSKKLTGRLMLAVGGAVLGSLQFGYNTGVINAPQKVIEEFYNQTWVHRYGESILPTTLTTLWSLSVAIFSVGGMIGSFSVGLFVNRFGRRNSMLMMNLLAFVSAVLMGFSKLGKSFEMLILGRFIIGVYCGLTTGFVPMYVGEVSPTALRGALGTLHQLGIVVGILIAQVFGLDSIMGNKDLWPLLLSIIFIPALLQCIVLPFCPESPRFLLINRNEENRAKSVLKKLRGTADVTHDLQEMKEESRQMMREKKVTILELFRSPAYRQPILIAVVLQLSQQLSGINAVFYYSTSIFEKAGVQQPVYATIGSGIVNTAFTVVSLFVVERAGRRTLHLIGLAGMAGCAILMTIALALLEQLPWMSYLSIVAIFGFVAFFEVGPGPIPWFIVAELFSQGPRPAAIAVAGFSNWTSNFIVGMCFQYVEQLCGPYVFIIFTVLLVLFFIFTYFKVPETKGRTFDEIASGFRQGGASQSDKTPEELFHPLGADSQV

[2] = target: Hexose transporter 1 (Plasmodium falciparum) (UniProt O97467); experiment: ST_JUDE_LEISH: Cytotoxicity at 2uM final concentration against transgenic Leishmania Mexicana promastigotes LmPfHT that are glucose transport deficient and complemented with the Plasmodium falciparum hexose transporter. Activity is measured by DNA content using SYBR green in vitro
[3] = target: Glucose transporter (Leishmania mexicana) (UniProt O61059); experiment: ST_JUDE_LEISH: Cytotoxicity at 2uM final concentration against transgenic Leishmania Mexicana promastigotes LmGT2 that are glucose transport deficient and complemented with the L. Mexicana glucose transporter 2. Activity is measured by DNA content using SYBR green in vitro

| Structure (SMILES) | inhibition [1] [%] | inhibition [2] [%] | inhibition [3] [%] |
| --- | --- | --- | --- |
| O=C(Nc1ccc(N2CCN(Cc3ccccc3)CC2)cc1)c1cccs1 | 0.15 | 0.83 | -1.68 |
| NC1=NC2(CCCCC2)N(OCCCCCCN2C(=O)c3ccccc3C2=O)C(N)=N1 | 12.9 | 7.88 | 11.2 |
| CCCC(C)N(Cc1ccc(C(C)(C)C)cc1)C(=O)c1cccc(OC)c1 (stereo not drawn) | -0.57 | -0.47 | -2.72 |
| COc1ccccc1CN1CCC(CNC(=O)c2cc(-c3cccc(C(F)(F)F)c3)cs2)C1 (stereo not drawn) | 0.96 | 1.45 | 1.94 |
| Cc1cc(N(C)C2CCN(C)C2)nc(Nc2ccc(Cl)cc2)n1 (stereo not drawn) | 7.55 | 8.61 | 4.14 |
| COc1ccccc1CCN1CCC(CN(C)Cc2ccc(O)c(Cl)c2)CC1 | 2.46 | 5.47 | 4.27 |
| CCc1c[nH]c2c(N3CCCC3=O)cc(C(=O)N[C@@H](Cc3ccccc3)[C@H](O)CNC(C)(C)c3cccc(OC)c3)cc12 | -0.15 | 1.3 | 1.9 |
| COc1ccc(NC(=O)CCNc2cc(C)nc(NCCOc3ccccc3)n2)cc1 | 2.22 | 2.64 | 1.92 |
| CC[C@H](C)[C@@H](C(=O)N1CCOCC1)N1CC[C@H](NS(=O)(=O)CC(C)(C)c2ccc(Cl)cc2)C1=O | 0.22 | 0.79 | -1.13 |
| O=C(Nc1cccc(-c2ccc(-c3nc4cc(C(F)(F)F)ccc4[nH]3)cc2)c1)c1cccnc1 | 3.27 | 1.71 | -0.02 |
| COc1ccc(-n2cc(C(=O)c3cc(Br)ccc3O)cc(C#N)c2=O)cc1Cl | 3.4 | 1.9 | 0.95 |
| COc1ccc2nccc([C@@H](O)CN3CCC(NCc4nc5cc(F)c(F)cc5[nH]4)CC3)c2c1 | 0.88 | 2.26 | -0.99 |
| COCc1ccc(CN2CCC(C(=O)Nc3ccc(-c4nc5ccccc5[nH]4)cc3)CC2)o1 | 7.66 | 5.18 | 5.81 |
| O=C(Nc1ccccc1)N(Cc1cccc(-c2ccc(CNC3CCCC3)cc2)c1)C1CCN(Cc2ccccc2)CC1 | 5.58 | 4.72 | 2.99 |
| COc1cccc(C(O)CNc2ccnc(Nc3cccc(-c4csc(C)n4)c3)n2)c1 (stereo not drawn) | 1.26 | -0.04 | 1.05 |
| CN1CCC(NCc2ccc(-c3ccc(S(=O)(=O)NCc4ccccc4)s3)cc2)CC1 | 6.58 | 6.78 | 4.55 |
